The record followed here is PubChem BioAssay (EPA / NIEHS).

Assay [1] addresses Hepatocyte nuclear factor 3-beta (Homo sapiens) (UniProt Q9Y261). Kind of assay: ATG_FoxA2_CIS: Attagene CIS-FACTORIAL HepG2 Assay for human Forkhead box A2 (FOXA2) (AID 2282942). The following applies: HepG2 cis-reporter transcription factor activity, 24 h; actives raise or lower the signal. In a few lines: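 In transiently transfected human HepG2 cells, promoter-driven reporter mRNA levels after 24 h chemical exposure are determined via RT-PCR with capillary electrophoresis. DMSO serves as baseline for bidirectional fitting.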

Assay [2] can be described thus: ATG_FoxO_CIS: Attagene CIS-FACTORIAL HepG2 Assay for human Forkhead box O (FoxO) (AID 2282943). The following applies: HepG2 Attagene cis-reporter, FoxO element, mRNA; actives raise or lower the signal. The gist of the method: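 Values reflect reporter mRNA induction or loss in HepG2 cells 24 h post-dosing, fitted bidirectionally with DMSO as negative control and baseline. Detection used RT-PCR and fluorescence capillary electrophoresis.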

Assay [3] has as its target Hypoxia-inducible factor 1-alpha (Homo sapiens) (UniProt Q16665). Kind of assay: ATG_HIF1a_CIS: Attagene CIS-FACTORIAL HepG2 Assay for human Hypoxia Inducible Factor 1 (HIF1A) (AID 2282951). The following applies: HepG2 Attagene cis-factorial HIF1a reporter transcription; actives raise or lower the signal. The gist of the method: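 In this multiplexed cell assay, HepG2 cells bearing transfected cis reporters are dosed for 24 h and reporter mRNA is read by RT-PCR plus capillary electrophoresis; signal increases and decreases are both scored against DMSO.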

Assay [4] addresses Hepatocyte nuclear factor 6 (Homo sapiens) (UniProt Q9UBC0). Kind of assay: ATG_HNF6_CIS: Attagene CIS-FACTORIAL HepG2 Assay for human Hepatocyte Nuclear Factor 6 (HNF6) (AID 2282952). The following applies: HepG2 Attagene cis-factorial HNF6 reporter transcription; actives raise or lower the signal. The gist of the method: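 Transiently transfected HepG2 cells expressing cis-regulated reporter transcription units were exposed to chemical for 24 h in a 24-well format. Reporter transcript abundance was determined by fluorescence capillary electrophoresis.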

Assay [5] has as its target Heat shock factor protein 1 (Homo sapiens) (UniProt Q00613). The assay can be described thus: ATG_HSE_CIS: Attagene CIS-FACTORIAL HepG2 Assay for human Heat Shock Transcription Factor 1 (HSE) (AID 2282953). Conditions: HepG2 HSE cis-reporter, Attagene RNA transcription; actives raise or lower the signal. The gist of the method:
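Endogenous transcription factor activity captured via cis-promoter reporter units transfected into HepG2; treatment lasted 24 h. Fluorescence intensity of reporter fragments analysed with bidirectional curve fitting, DMSO baseline.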

The target of assay [6] is Nuclear respiratory factor 1 (Homo sapiens) (UniProt Q16656). Kind of assay: ATG_NRF1_CIS: Attagene CIS-FACTORIAL HepG2 Assay for human Nuclear Respiratory Factor 1 (NRF1) Orphan Gene (AID 2282987). The following applies: HepG2 NRF1 cis-element reporter, Attagene multiplex; actives raise or lower the signal. In a few lines:
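Transcriptional reporter readout, one component of a 52-endpoint multiplexed HepG2 panel. Exposure 24 h; mRNA detected via RT-PCR and fluorescent capillary electrophoresis; fitting in both directions against DMSO.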

Assay [7] in a line: ATG_NRF2_ARE_CIS: Attagene CIS-FACTORIAL HepG2 Assay for human Nuclear Factor Erythroid 2 Related Factor 2 (NFR2) response to Antioxidant Response Elements (ARE) (AID 2282992).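 For AC50: reporter mRNA level measured by RT-PCR and capillary electrophoresis fluorescence.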 The following applies: HepG2 Attagene ARE/NRF2 reporter, transcription factor activity; actives raise or lower the signal. In a few lines:
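HepG2 cells transiently transfected with multiplexed cis-element reporter constructs, 24 h after chemical dosing; reporter mRNA quantified by RT-PCR, fluorescent primer extension, HpaI digestion and capillary electrophoresis. Bidirectional fit relative to DMSO.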

Assay [8] addresses Cellular tumor antigen p53 (Homo sapiens) (UniProt P04637). Kind of assay: ATG_p53_CIS: Attagene CIS-FACTORIAL HepG2 Assay for human p53 Transcription Factor (AID 2282994). The following applies: HepG2 p53 cis-element reporter, Attagene mRNA; actives raise or lower the signal. The gist of the method: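 HepG2 cells transiently transfected with cis-regulated multiple reporter transcription units, dosed 24 h. Reporter mRNA measured by RT-PCR, 6-FAM primer extension, HpaI digestion and capillary electrophoresis; bidirectional fit relative to DMSO.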

The nature of assay [9]: ATG_GRE_CIS: Attagene CIS-FACTORIAL HepG2 Assay for human Glucocorticoid Response Elements (GRE) (AID 2282947). Conditions: HepG2 GRE cis-reporter, Attagene multiplex mRNA; actives raise or lower the signal. In a few lines: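 HepG2 cells transiently transfected with multiple cis-promoter reporter units measure endogenous TF activity; 24 h compound exposure. Reporter mRNA quantified by RT-PCR, FAM labelling, HpaI digestion and capillary electrophoresis; bidirectional fit vs DMSO baseline.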

Read-out in assay [10]: Interleukin-8 (IL8), CXCL8 (gene 3576)
The assay can be described thus: BSK_3C_IL8: BioMAP Diversity Plus: 3C Assay for Interleukin-8 (IL8) Biomarker Activity (AID 2283020). The following applies: primary human endothelial cells (HUVEC); actives raise or lower the signal. In a few lines:
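Primary human umbilical vein endothelial cells (3C system) were exposed to test chemical for 24 h, then IL-8 was quantified by ELISA. Responses were fitted bidirectionally against DMSO vehicle as baseline.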

Read-out in assay [11]: Thrombomodulin, THBD (gene 7056)
Kind of assay: BSK_3C_Thrombomodulin: BioMAP Diversity Plus: 3C Assay for Thrombomodulin Biomarker Activity (AID 2283029). Conditions: primary human endothelial cells (HUVEC); actives raise or lower the signal. The gist of the method:
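Primary human umbilical vein endothelial cells (3C system) were exposed to chemical for 24 h, then thrombomodulin levels were measured by ELISA. Activity was fitted bidirectionally against the DMSO negative control as baseline.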

Read-out in assay [12]: Urokinase-type plasminogen activator receptor (uPAR), PLAUR (gene 5329)
The assay can be described thus: BSK_4H_uPAR: BioMAP Diversity Plus: 4H Assay for Urokinase-type plasminogen activator receptor (uPAR) Biomarker Activity (AID 2283030). Conditions: primary human endothelial cells (HUVEC); actives raise or lower the signal. The gist of the method:
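HUVEC, 24 h post-dose; uPAR by ELISA; bidirectional fit vs DMSO baseline.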

Read-out in assay [13]: Vascular endothelial growth factor receptor 2 (Homo sapiens) (UniProt P35968)
Kind of assay: BSK_4H_VEGFRII: BioMAP Diversity Plus: 4H Assay for Vascular endothelial growth factor receptor 2 (VEGFR2) Biomarker Activity (AID 2283031).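 For AC50: cell-surface VEGFR2 protein level quantified by ELISA.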 Conditions: primary human endothelial cells (HUVEC); actives raise or lower the signal. In a few lines: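 HUVEC (human primary), 4H system; 24 h post-dose; VEGFRII by ELISA; bidirectional curve fit vs DMSO baseline; gain or loss of signal scored.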

Read-out in assay [14]: Monokine induced gamma interferon (MIG), CXCL9 (gene 4283)
The assay can be described thus: BSK_CASM3C_MIG: BioMAP Diversity Plus: CASM3C Assay for Monokine induced gamma interferon (MIG) Biomarker Activity (AID 2283048).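 Note: MIG protein level measured by ELISA.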 Conditions: primary human coronary artery smooth muscle cells; actives raise or lower the signal.

Read-out in assay [15]: serum amyloid A (SAA), SAA1 (gene 6288)
The assay can be described thus: BSK_CASM3C_SAA: BioMAP Diversity Plus: CASM3C Assay for serum amyloid A (SAA) Biomarker Activity (AID 2283049).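 Note: SAA protein level quantified by ELISA.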 The following applies: primary human coronary artery smooth muscle cells; actives raise or lower the signal.

Read-out in assay [16]: Thrombomodulin, THBD (gene 7056)
The assay can be described thus: BSK_CASM3C_Thrombomodulin: BioMAP Diversity Plus: CASM3C Assay for Thrombomodulin Biomarker Activity (AID 2283051).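 Note: thrombomodulin protein level measured by ELISA 24 h after dosing.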 Conditions: primary human coronary artery smooth muscle cells; actives raise or lower the signal.

Read-out in assay [17]: Vascular cell adhesion molecule 1 (VCAM1), VCAM1 (gene 7412)
Kind of assay: BSK_CASM3C_VCAM1: BioMAP Diversity Plus: CASM3C Assay for Vascular cell adhesion molecule 1 (VCAM1) Biomarker Activity (AID 2283055).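 Note: VCAM-1 protein level quantified by ELISA on the cells.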 The following applies: primary human coronary artery smooth muscle cells; actives raise or lower the signal.

Read-out in assay [18]: Interleukin-8 (IL8), CXCL8 (gene 3576)
The assay can be described thus: BSK_LPS_IL8: BioMAP Diversity Plus: LPS Assay for Interleukin-8 (IL8) Biomarker Activity (AID 2283078). The following applies: primary human HUVEC with PBMC; actives raise or lower the signal. The gist of the method: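 HUVEC + PBMC co-culture, LPS-activated; test chemicals dosed, IL-8 read by ELISA at 24 h. Bidirectional curve fit vs DMSO baseline (gain or loss of signal).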

Read-out in another assay: CD40, CD40 (gene 958)
The assay can be described thus: BSK_SAg_CD40: BioMAP Diversity Plus: SAg Assay for CD40 Biomarker Activity (AID 2283088). Conditions: primary human HUVEC with PBMC; actives raise or lower the signal. The gist of the method:
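HUVEC/PBMC co-culture, 24 h post-dose; CD40 by ELISA, fluorescence intensity; bidirectional fit vs DMSO negative control.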

Read-out in assay [19]: Collagen I, COL1A1 (gene 1277)
The assay can be described thus: BSK_hDFCGF_CollagenI: BioMAP Diversity Plus: hDFCGF Assay for Collagen I Biomarker Activity (AID 2284250). Conditions: primary human foreskin fibroblasts. In a few lines:
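Primary human foreskin fibroblasts (hDFCGF system) exposed to chemical for 24 h; Collagen I measured by ELISA. Activity fitted in the positive direction relative to DMSO baseline, with SRB total-protein staining in parallel cultures for overt cytotoxicity.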

Where “and” joins values, the source holds several entries; their conditions need not be identical. Identical values can stand only once. The source holds several records for some structures; these can differ, active in one and inactive in another. Calls of active or inactive are those of the source. Rule for the calls: active = hit-call score of the fitted dose curve at least 0.9, where 1 is the maximum; inactive = score below 0.9.

Broadly, the AC50 is the concentration giving half of the maximal activity seen.

Sequence of Hepatocyte nuclear factor 6 (Homo sapiens) (Q9UBC0 whole entry, looked up): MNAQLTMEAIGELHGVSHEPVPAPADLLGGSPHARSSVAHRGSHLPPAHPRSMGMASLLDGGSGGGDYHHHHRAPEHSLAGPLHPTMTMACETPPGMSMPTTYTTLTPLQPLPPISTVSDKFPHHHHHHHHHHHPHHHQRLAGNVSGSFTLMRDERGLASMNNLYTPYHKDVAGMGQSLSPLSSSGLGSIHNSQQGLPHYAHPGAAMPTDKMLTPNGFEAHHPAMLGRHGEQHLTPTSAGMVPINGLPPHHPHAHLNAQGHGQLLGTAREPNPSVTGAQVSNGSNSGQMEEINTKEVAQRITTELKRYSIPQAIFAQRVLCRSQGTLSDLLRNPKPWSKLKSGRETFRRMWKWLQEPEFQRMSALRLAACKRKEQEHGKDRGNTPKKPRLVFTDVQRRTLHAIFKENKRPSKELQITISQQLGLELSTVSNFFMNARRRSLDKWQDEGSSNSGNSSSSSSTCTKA
Sequence of Heat shock factor protein 1 (Homo sapiens) (Q00613 whole entry, looked up, the tested form may be a part): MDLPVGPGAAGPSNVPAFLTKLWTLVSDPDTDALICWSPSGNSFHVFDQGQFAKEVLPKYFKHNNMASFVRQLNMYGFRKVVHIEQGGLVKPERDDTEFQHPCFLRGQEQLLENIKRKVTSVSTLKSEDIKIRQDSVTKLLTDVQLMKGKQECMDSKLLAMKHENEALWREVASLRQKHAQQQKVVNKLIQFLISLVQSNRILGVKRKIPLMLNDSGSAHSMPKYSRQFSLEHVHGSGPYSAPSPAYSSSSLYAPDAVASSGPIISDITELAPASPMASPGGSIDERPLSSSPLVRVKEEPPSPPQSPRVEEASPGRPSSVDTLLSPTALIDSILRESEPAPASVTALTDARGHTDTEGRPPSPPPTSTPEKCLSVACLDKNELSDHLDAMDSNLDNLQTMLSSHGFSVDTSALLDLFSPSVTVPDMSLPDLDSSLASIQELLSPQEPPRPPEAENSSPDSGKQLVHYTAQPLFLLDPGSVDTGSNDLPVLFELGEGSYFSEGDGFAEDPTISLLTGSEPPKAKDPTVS
Sequence of Hypoxia-inducible factor 1-alpha (Homo sapiens) (Q16665 whole entry, looked up): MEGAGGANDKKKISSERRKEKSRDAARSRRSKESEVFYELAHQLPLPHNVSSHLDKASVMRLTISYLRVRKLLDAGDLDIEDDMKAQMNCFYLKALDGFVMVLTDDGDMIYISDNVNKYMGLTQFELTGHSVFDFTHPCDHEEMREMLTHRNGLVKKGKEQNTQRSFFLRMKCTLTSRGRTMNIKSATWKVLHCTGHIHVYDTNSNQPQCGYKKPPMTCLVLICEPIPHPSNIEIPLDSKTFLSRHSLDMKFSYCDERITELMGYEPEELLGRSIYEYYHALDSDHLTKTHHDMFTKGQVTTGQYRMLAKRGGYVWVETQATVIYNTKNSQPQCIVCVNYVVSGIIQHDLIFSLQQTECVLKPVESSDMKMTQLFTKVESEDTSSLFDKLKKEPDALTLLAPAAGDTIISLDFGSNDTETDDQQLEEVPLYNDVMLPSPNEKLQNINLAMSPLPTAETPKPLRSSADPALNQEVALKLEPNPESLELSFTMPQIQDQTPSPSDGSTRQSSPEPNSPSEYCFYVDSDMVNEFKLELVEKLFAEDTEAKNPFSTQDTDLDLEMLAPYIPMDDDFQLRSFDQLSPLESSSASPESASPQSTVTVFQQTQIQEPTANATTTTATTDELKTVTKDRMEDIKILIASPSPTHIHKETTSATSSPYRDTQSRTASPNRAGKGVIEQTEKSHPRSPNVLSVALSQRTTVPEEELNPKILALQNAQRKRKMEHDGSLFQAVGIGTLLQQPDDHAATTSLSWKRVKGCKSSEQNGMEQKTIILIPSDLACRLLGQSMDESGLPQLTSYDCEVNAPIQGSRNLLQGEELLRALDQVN
Sequence of Nuclear respiratory factor 1 (Homo sapiens) (Q16656 whole entry, looked up): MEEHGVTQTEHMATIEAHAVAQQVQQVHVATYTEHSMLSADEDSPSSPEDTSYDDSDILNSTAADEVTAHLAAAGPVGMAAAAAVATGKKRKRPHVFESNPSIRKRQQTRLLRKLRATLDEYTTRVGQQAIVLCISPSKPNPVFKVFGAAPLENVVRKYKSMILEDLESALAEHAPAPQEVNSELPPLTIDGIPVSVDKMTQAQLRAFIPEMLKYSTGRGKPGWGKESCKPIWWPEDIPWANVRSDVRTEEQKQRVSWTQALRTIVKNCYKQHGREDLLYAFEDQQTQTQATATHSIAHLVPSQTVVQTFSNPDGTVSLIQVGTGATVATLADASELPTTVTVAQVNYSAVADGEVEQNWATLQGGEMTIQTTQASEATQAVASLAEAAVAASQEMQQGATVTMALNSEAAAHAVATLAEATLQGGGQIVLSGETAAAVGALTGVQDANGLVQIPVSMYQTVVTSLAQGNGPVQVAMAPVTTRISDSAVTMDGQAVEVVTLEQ
Sequence of Hepatocyte nuclear factor 3-beta (Homo sapiens) (Q9Y261 whole entry, looked up): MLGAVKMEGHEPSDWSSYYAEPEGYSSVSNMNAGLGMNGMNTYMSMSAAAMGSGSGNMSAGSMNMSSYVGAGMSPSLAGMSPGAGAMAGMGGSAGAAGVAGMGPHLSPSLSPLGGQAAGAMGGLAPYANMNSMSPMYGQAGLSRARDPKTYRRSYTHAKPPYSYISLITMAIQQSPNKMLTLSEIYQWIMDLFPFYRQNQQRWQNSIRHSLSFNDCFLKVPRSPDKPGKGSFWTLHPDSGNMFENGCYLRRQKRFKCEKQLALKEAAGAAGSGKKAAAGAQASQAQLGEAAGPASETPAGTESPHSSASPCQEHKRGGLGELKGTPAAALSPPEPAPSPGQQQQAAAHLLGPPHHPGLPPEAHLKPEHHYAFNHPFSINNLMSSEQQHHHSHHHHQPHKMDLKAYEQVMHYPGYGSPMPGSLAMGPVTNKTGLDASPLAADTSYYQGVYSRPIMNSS
Sequence of Cellular tumor antigen p53 (Homo sapiens) (P04637 whole entry, looked up): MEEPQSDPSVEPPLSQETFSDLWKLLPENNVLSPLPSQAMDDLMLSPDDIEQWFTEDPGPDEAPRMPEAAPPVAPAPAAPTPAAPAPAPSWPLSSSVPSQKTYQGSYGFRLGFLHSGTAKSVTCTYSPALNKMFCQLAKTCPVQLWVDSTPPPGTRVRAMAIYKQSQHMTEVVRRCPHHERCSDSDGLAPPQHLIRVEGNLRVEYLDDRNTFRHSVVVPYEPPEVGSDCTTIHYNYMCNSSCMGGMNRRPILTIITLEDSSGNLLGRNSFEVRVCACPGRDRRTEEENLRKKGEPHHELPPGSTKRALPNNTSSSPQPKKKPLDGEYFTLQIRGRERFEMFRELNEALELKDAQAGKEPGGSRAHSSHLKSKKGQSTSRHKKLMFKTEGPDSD

Turning to `CC1=CCCC(C)(C)C12CCC(C)O2` (configuration not stated), the call in assay [1], in assay [2], in assay [3], in [4], in assay [5] and in [6] was inactive. Further, the molecule was called inactive in assay [8]. The AC50 in assay [7] was 17.5 µM (active).

For the molecule `CCOC(=O)c1ccccc1`, the molecule was classed as inactive in assay [1], in assay [3], in [4], in assay [5], in [6] and in assay [7]. The molecule was classed as inactive in [8]. Also, the concentration at half-maximal activity (AC50) in assay [9] is 61.9 µM (active).

Regarding `OC(C(F)(F)F)(C(F)(F)F)C(O)(C(F)(F)F)C(F)(F)F`, the half-maximal activity concentration (AC50) in [10] is 39.9 µM (active) and 45.7 µM (active); in assay [11], 48 µM (active); in assay [12] it was 12.7 µM (active) and 15.4 µM (active); in assay [13], 30 µM (active) and 20.5 µM (active); in assay [14], 39.8 µM (active) and 30 µM (active); in [16], 30 µM (active). The AC50 is 30 µM (active) in [17]; 35.2 µM (active) and 28.6 µM (active) with CD40, CD40 (gene 958); 30 µM (active) in [19]. Moreover, the result in assay [11], in [15], in [16], in [18] and in assay [19] was inactive.

As for `CCC[Si](OC(C)=O)(OC(C)=O)OC(C)=O`, the outcome in assay [10], in assay [11], in [12], in assay [13], in assay [14] and in assay [15] was inactive. The outcome in assay [16] was “inactive”; in [17] it was “inactive”; in [18], “inactive”; with CD40, CD40 (gene 958), “inactive”; in assay [19], “inactive”.

As to `O=[N+]([O-])c1cc(S(=O)(=O)Nc2ccccc2)ccc1Nc1ccccc1`, the concentration at half-maximal activity (AC50) in assay [10] is 30.7 µM (active); in assay [11] it was 20 µM (active); in [12] it was 33.5 µM (active); in assay [13], 32.6 µM (active); in assay [16] it was 5.66 µM (active) and 8.09 µM (active); in assay [17], 20 µM (active). The AC50 in assay [18] is 22.7 µM (active) and 20 µM (active); with CD40, CD40 (gene 958), 26 µM (active) and 25 µM (active); in [19], 3.86 µM (active). Further, the result in assay [10], in assay [11], in assay [12], in assay [13], in [14] and in [15] was inactive. In addition, the outcome in assay [17] and in assay [19] was inactive.

`CCC(C)(CCC(C)C)C(=O)O` (configuration not stated): the outcome in assay [1], in [2], in [3], in assay [4], in [6] and in assay [7] was inactive.

`CCO[Si](CCCN)(OCC)OCC`: the result in assay [1], in [9], in assay [3], in [4], in assay [5] and in assay [6] was inactive. Also, the outcome in assay [7] and in assay [8] was inactive.
